Measured values: PubChem BioAssay AID1508600 (Functional Genomics Laboratory (NCATS/FGL), 2020)
Screen size: about 53,000 sequences; about 3,700 (7%) were called active.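 Rule for the calls: active = gene knockdowns whose robust z-score for IL-1 alpha signal is at least 2 or at most -2, so actives lie on both sides; inactive = the rest.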 The sample as a whole holds a higher share of actives than the screen did.

assay: Components of the Cytosolic LPS Sensing Pathway: Gene Identification via Genome-wide siRNA Screen; conditions: RAW264.7 macrophages, IL-1a HTRF, actives lie on both sides, screened at 100 nM (by protocol), cells primed 5 h with Pam3CSK4 first
Description: Non-canonical inflammasome activation by cytosolic LPS is a critical component of the host response to Gram-negative bacterial infection, however we lack a comprehensive understanding of the cellular processes that control this pathway. Here we describe a genome-wide siRNA screen to identify genes regulating the mouse macrophage IL-1 alpha response to cytosolic LPS.
RAW264.7 cells were maintained in complete DMEM media, comprising DMEM with 4.5 g/L glucose, 10% FBS (Gemini Bio-Products, West Sacramento, CA), 2 mM Glutamine (Lonza) and 20 mM HEPES (Lonza), hereafter complete DMEM.
The RNAi screen was conducted in 384-well format using the Ambion Silencer Mouse Genome siRNA Library (#4391425), which consists of three unique, nonoverlapping, nonpooled siRNAs for each of 17,000 gene targets. siRNA reagents ([…]) were stamped into 384-well white flat-bottom microplates (Corning, 3570) using a Velocity11 VPrep liquid handling system (Agilent) integrated into a BioCel robotic platform (Agilent) in columns 1-22, leaving columns 23-24 empty for negative (Ambion, Negative control #1) and positive (mouse Casp4) controls, respectively. The median value of each plate's negative control column was used to normalize sample wells, and the positive control was used to assess transfection efficiency and assay performance.
Lipofectamine RNAiMAX Transfection Reagent ([…]; Invitrogen) was added in […] serum-free, antibiotic-free media to plate wells using a Thermo Scientific Matrix WellMate and Microplate Stacker. Plates were incubated for 45 min at room temperature to allow for the sufficient formation of siRNA-lipid complexes. Cells were seeded at a density of 1x10^4 cells per well in 20 microL media containing 20% (vol/vol) FBS without antibiotics. The final concentration of siRNA in each well was 100 nM. Cells were cultured for 48h at 37 degrees C in 5% CO2 before addition of […] of TLR ligand Pam3CSK4 for 5 hours. The medium was then removed, replaced with […] growth media and cell were transfected with […] of LipidA and TransIT-TKO (Mirus) for 24 hour. At the end of the LipidA treatment, […] of supernatant was transferred to a 384 Greiner Bio-one non-binding low volume plate and […] of IL-1a HTRF reagent (Cisbio, 62MIL1APEH) was added and incubated at room temperature overnight. The plates were read on an EnVision plate reader (PerkinElmer). Cell viability was measured by adding 20ul Cell Titer Glo to the original plate and running a luminescence read on the EnVision. The quantified IL-1a signal for each siRNA gene-targeted well was divided by the median of the negative control wells and multiplied by 100 to achieve a negative control normalized value for each well/siRNA. This normalized value was then used to generate a robust z-score by first taking the log of each value and then by subtracting the median and dividing by the […].

| Sequence | z-score |
| --- | --- |
| GGACAUCCAGACCAAUGUCTT against Psmd8 | 1.1 (inactive) |
| GAAGCUAGAAGAGAUUAAATT against Cep41 | 0.821 (inactive) |
| GGCCAAGGAAAUAUCAAUGTT against Alg14 | 2.69 (active) |
| GGAAAGAGGAAGAUAAAGUTT against 2310002L09Rik | -1.17 (inactive) |
| GGAUACAGAGUAUUUCAAGTT against Rtkn | -1.01 (inactive) |
| GGGAAAGUUUUGUUCUGUATT against Ezr | 0.31 (inactive) |
| CCAAGAGCUGAAACAAGAATT against Ankrd12 | -2.01 (active) |
| GCCACUCUAGCUCGUAUUGTT against Des | 0.896 (inactive) |
| GCACCAAACCAAUAUUAGUTT against Epb41l3 | 1.13 (inactive) |
| GCUAGUCUUAUGGACCAGATT against Eaf2 | -0.764 (inactive) |
| GCUCAGAGACAAGCAACUGTT against Kcnk7 | 0.247 (inactive) |
| GGUACAAACUCUCCCUAGATT against Ube2c | -1.29 (inactive) |
| GCCUUGGUACACUAAACUCTT against Rhcg | -0.426 (inactive) |
| CCCUAACAUUGAGAUGAUUTT against Peg10 | -0.369 (inactive) |
| GCUUUGAGACCUAAUGAUGTT against 1810024B03Rik | -0.469 (inactive) |
| GGUGGAGUUCGUGUUGAGCTT against Slc6a11 | -0.527 (inactive) |
| GCGCGUCAUAAAAAGCAUATT against Lhx6 | 1.17 (inactive) |
| GGACUUUUUCACUUUCAAATT against Ugt1a5 | -0.198 (inactive) |
| AAAGGACUGCCUAAGACAATT against Vmn1r203 | -0.921 (inactive) |
| CGGUGAAGACUAUCAUGGUTT against Tln1 | -0.791 (inactive) |
| GGGUCCUCUGAAAGUUACCTT against Fndc5 | 0.497 (inactive) |
| GGUCUUUCAAGUUGCAUACTT against Lama1 | 0.491 (inactive) |
| GGAACACACAGAGGUUUAUTT against Hacd1 | 1.87 (inactive) |

| Sequence | z-score |
| --- | --- |
| GGAAGAUAUGAAGGGCUCATT against Mb | -2.18 (active) |
| GCUAUAUGUACCCUAGCCATT against H2aj | 2.26 (active) |
| GGACGAGGAGUACGAGCAATT against Nfkbia | 2.6 (active) |
| GGCCUUUAUUCAGAUGUCATT against Zscan12 | -2.79 (active) |
| GGAUUUUUAUGAUAGUGACTT against Slc4a1ap | -0.747 (inactive) |
| CCAUGUUCCAGUUAAUGACTT against Ptch1 | -0.419 (inactive) |
| GGGCUAUGUACCCUAUAAUTT against Eps8l1 | -1.37 (inactive) |
| CCAGGUUGAUGAUUUCAACTT against Tbcc | -1.43 (inactive) |
| GGAAGUGCUACUUUCUGGGTT against Tmem178 | 1.74 (inactive) |
| GGUGAUGAAAGGGAAUGGCTT against Rnf25 | -2.53 (active) |
| GCUACACAUGGGAACUAACTT against 4631405J19Rik | 1.51 (inactive) |
| GCAUAAGCCACACCCUCUGTT against Cops7a | 1.03 (inactive) |
| CCUAUUGAAAAGCCAAACUTT against Lypd11 | -0.651 (inactive) |
| GGAAGUCCUAUGAUUAAACTT against Zfand1 | -0.633 (inactive) |
| GGUACCAUCACGUUGUGUATT against M6pr | -0.76 (inactive) |
| GGUGAACGACUCCAUGUAUTT against Nectin1 | -0.448 (inactive) |
| CCCUAACUCUGUUAAUGCATT against Casp14 | -0.627 (inactive) |
| GGACUUGAAACUUCUGGAUTT against Nudt16 | 0.453 (inactive) |
| GCUGUGGACGGACUCUAUATT against Dhodh | 0.00503 (inactive) |
| GGGACACUAGAAGUAGGGATT against Pramel4 | 0.299 (inactive) |
| GGAUCUGGAGAAGAUGAUGTT against Ret | -0.822 (inactive) |
| GCCCAUGUAUCCAAAAGAATT against Cnmd | -1.59 (inactive) |
| GGGUAAAGGAGAUUGUGAUTT against Ppfibp2 | -0.103 (inactive) |

| Sequence | z-score |
| --- | --- |
| GGUGGUGCCAAGAUGUUGUTT against Aste1 | 2.26 (active) |
| GCGGUCCAUCAUCAAACUCTT against Rpap2 | -1.3 (inactive) |
| GACCUGUUUUGUCUUUUGCTT against Ms4a4c | 1.34 (inactive) |
| GAUCCGUUGGGAAAAGAACTT against Ssbp4 | -0.881 (inactive) |
| AUUGGACUUCUACAUGGCUTT against Olfr207 | 1.43 (inactive) |
| CCUUUCAAGGAGAUAUAAUTT against Gcm2 | 0.65 (inactive) |
| GUCAUGGUAGGGAUUUACATT against Taar4 | -2.83 (active) |
| CCAAUUUGACCCAUACUAUTT against Crtc2 | 1.61 (inactive) |
| GGCUCUUCACUCAUGUAUGTT against Olfr703 | -0.931 (inactive) |
| GCAUCCCAGAUAUUGAGCATT against Arrdc1 | 2.52 (active) |
| GGGAUCAAUGUCAUCCUUUTT against Nif3l1 | -0.442 (inactive) |
| GGAUAAGAUAAUGUCUGUGTT against Olfr716 | -1.73 (inactive) |
| GCGACUCACUAUUUGGGCATT against Ell3 | 0.471 (inactive) |
| GGGUAAUUAUUGUUUUCUGTT against Eif4e3 | 2.19 (active) |
| GCCAAUAGCUCCAGCUUGATT against Olfr668 | 0.534 (inactive) |
| CCGCCUGGAUAAUUAUGAUTT against Cltc | 0.309 (inactive) |
| GGAAUAUUCUCUCAUCACATT against Mmachc | -2.07 (active) |
| GGAAAAGUUAGCGUGUAAUTT against Prkcz | -1.66 (inactive) |
| CGUGAUGAAUGAGAAUAACTT against Maea | 0.584 (inactive) |
| GGUGCUCUCAAGUGGGAUUTT against Gm5114 | -2.15 (active) |
| GGUCCACAGAUUCUUCUAATT against Zfa-ps | -0.761 (inactive) |
| GGUGUUGUUUCGAAUUAUUTT against Xrn1 | 0.44 (inactive) |
| GGCAUUGAGAUGAAAUGAATT against 4933427E11Rik | -2.5 (active) |
